Experimental data: PubChem BioAssay
For some assays here: Potency and affinity values are given separately. Active and inactive are the calls of the source.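 How the source made its calls, unless noted: active means hit in primary screen, with calcium signal over 5 SD above buffer well mean in both duplicates; inactive means the rest.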

Key:
[1] = test system: TRPC4 beta (transient receptor potential cation channel C4), mouse; test: activators of mouse TRPC4 channel, confirmation, cell-based, Fluo4 calcium, HEK293 TRPC4beta/mu-opioid, duplicates, 10 µM (AID 2426;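 active means fluorescence ratio normalized to control raised more than 50% in primary screen plus both repeat runs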;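 on activation: percent rise of integrated ratio over buffer wells lacking compound which define 0%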); conditions: Fluo4 calcium fluorescence, at 10 µM; stronger effect = higher value
[2] = test system: transient receptor potential cation channel C4 beta (TRPC4), mouse; test: activators of mouse TRPC4 channel, confirmation, cell-based, second round, Fluo4, HEK293 TRPC4beta/mu-opioid, 1 µM (AID 2461;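 active means primary screen active and over 50% activation in each of two duplicate runs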;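 on activation: 0% = wells without test compound as baseline of integrated fluorescence ratio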); conditions: Fluo4 calcium fluorescence, at 1 µM; stronger effect = higher value
[3] = test system: TRPC4 (transient receptor potential cation channel C4 beta), mouse; test: positive allosteric modulators of mouse TRPC4, confirmation, cell-based, second round, Fluo-4, HEK293 TRPC4beta/mu-opioid, 1 µM (AID 2554;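 active means primary screen hit whose fluorescence ratio, in both repeats, exceeds the weak agonist control mean by 3 SD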); conditions: DAMGO EC20, Fluo-4 calcium flux, at 1 µM; stronger effect = higher value
[4] = test system: TRPC4 beta (transient receptor potential cation channel C4), mouse; test: positive allosteric modulators of mouse TRPC4, confirmation, cell-based, Fluo-4, HEK293 TRPC4beta/mu-opioid (AID 2555;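 active means primary screen hit whose calcium fluorescence ratio, in both repeats, exceeds the weak agonist control mean by 3 SD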); conditions: DAMGO EC20, Fluo-4 calcium flux, at 10 µM; stronger effect = higher value
[5] = target: Short transient receptor potential channel 4 (Mus musculus) (UniProt Q9QUQ5); test: inhibitors of mouse TRPC4 channel, confirmation, cell-based, Fluo4, HEK293 TRPC4beta/mu-opioid (AID 2636;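 active means calcium signal cut by more than 3 SD below the full-agonist control yet still positive, in both repeats and the earlier primary screen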); conditions: DAMGO, Fluo4 calcium flux, at 10 µM; stronger effect = higher value
[6] = target: Short transient receptor potential channel 4 (Mus musculus) (UniProt Q9QUQ5); test: inhibitors of mouse TRPC4 channel, confirmation, cell-based, second round, Fluo4, HEK293 TRPC4beta/mu-opioid, 1 µM (AID 2637;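 active means calcium signal ratio cut to more than 3 SD under the fully stimulated control mean yet still positive, in both repeats and the primary screen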;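 on inhibition: percent of integrated ratio relative to wells lacking test compound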); conditions: Fluo4 calcium flux, DAMGO, at 1 µM; stronger effect = higher value
[7] = target: Short transient receptor potential channel 4 (Mus musculus) (UniProt Q9QUQ5); test: TRPC4 positive allosteric modulators, dose response, cell-based, HEK293 TRPC4/mu-opioid, Fluo-4 calcium, EC20 DAMGO (AID 434941;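 active means earlier screen potentiator hit that boosts the TRPC4 ion channel at some dose, with a dose response; inactive means no potentiation, no dose response, or not a prior hit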;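 further: calcium entry triggered by an EC20 dose of DAMGO at the co-expressed mu-opioid receptor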); conditions: HEK293 TRPC4/mu-opioid cells, Fluo-4 calcium fluorescence; series mostly up to 20 µM
[8] = target: Short transient receptor potential channel 4 (Mus musculus) (UniProt Q9QUQ5); test: mouse TRPC4 channel inhibitors, dose response, cell-based, HEK293 TRPC4/mu-opioid, Fluo-4 calcium (AID 434942;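 active means primary screen inhibitor hit that blocks the TRPC4 channel at some tested dose, yielding a dose curve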); conditions: HEK293 TRPC4/mu-opioid cells, DAMGO-evoked Fluo-4 calcium ratio; series mostly up to 20 µM
[9] = target: Short transient receptor potential channel 6 (Mus musculus) (UniProt Q61143); test: inhibition of mouse TRPC6 channel, confirmation, selectivity assay for TRPC4 inhibitor project, cell-based, HEK293, membrane potential dye, duplicate (AID 434948;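 active means active in primary screen and both duplicates, each dropping signal beyond three positive-control SD with fluorescence still positive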); conditions: HEK293 TRPC6, membrane potential dye fluorescence, at 10 µM, stimulated with maximal-effect acetylcholine; stronger effect = higher value
[10] = target: Short transient receptor potential channel 6 (Mus musculus) (UniProt Q61143); test: activation of mouse TRPC6 channel, confirmation, selectivity assay for TRPC4 activator project, cell-based, HEK293, membrane potential dye, duplicate (AID 434950;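 active means membrane potential signal rise above negative control mean plus 3 SD in both duplicates, also active in the earlier TRPC4 screen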;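 on activation: 0% = buffer only wells and 100% = acetylcholine maximal-effect wells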); conditions: HEK293 TRPC6, membrane potential fluorescence, at 10 µM; stronger effect = higher value
[11] = target: Short transient receptor potential channel 6 (Mus musculus) (UniProt Q61143); test: TRPC6 potentiation by TRPC4 potentiator hits, confirmation, selectivity assay for TRPC4 potentiator project, HEK293 cells, membrane potential dye, duplicate (AID 434952;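 active means compound raising the membrane signal above positive-control mean plus 3 SD in both repeats, and a primary screen hit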); conditions: HEK293 TRPC6, membrane potential dye fluorescence, at 10 µM, maximal acetylcholine added after compound; stronger effect = higher value
[12] = target: Short transient receptor potential channel 4 (Mus musculus) (UniProt Q9QUQ5); test: calcium flux activators in TRPC4/5HT1a cells, counter-screen for TRPC4 activator project, cell-based, second counter screen, HEK293 TRPC4/5HT1a, Fluo-4 (AID 434977;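 active means calcium signal rise above buffer-control mean plus 5 SD in both duplicates, and also a hit in the primary screen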;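 on activation: plate controls were assay buffer for no effect and maximal serotonin response for full effect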); conditions: Fluo-4 calcium flux, at 10 µM; stronger effect = higher value
[13] = calcium flux inhibitors in TRPC4/5HT1a cells, confirmation, counter-screen for TRPC4 inhibitor project, cell-based, second counter screen, HEK293 TRPC4/5HT1a, Fluo-4 (AID 434978;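 active means primary screen active whose calcium signal fell more than 3 SD beyond the full-serotonin control mean in both duplicate plates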;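 on outcome: serotonin given first at submaximal then at maximal dose after compound preincubation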); conditions: Fluo-4 calcium flux, at 10 µM, serotonin added to trigger calcium flux; stronger effect = higher value
[14] = test system: TRPC4 (mouse), co-expressed with 5HT1a in HEK293; test: calcium flux potentiators in TRPC4/5HT1a cells, confirmation, counter-screen for TRPC4 potentiator project, cell-based, second counter screen, HEK293 TRPC4/5HT1a, Fluo-4 (AID 434979;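 active means signal rise over 3 SD above mean of control wells given weak agonist, in both repeats and first screen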); conditions: Fluo-4 calcium flux, at 10 µM, serotonin added at its EC20 dose; stronger effect = higher value
[15] = calcium flux activation in mu-opioid HEK293 cells, confirmation, counter-screen for TRPC4 activator project, cell-based, HEK293 mu-opioid receptor line (AID 449723); conditions: Fluo-4 calcium fluorescence, at 10 µM; stronger effect = higher value;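 further: counter screen cells carry the mu-opioid receptor alone and lack TRPC4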
[16] = calcium flux enhancement in mu-opioid HEK293 cells, confirmation, counter-screen for TRPC4 allosteric potentiator project, cell-based, HEK293 mu-opioid receptor line (AID 449724;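 active means calcium signal rise more than 3 SD above the low-dose agonist control mean, in both duplicate plates and the primary screen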); conditions: Fluo-4 calcium flux, at 10 µM, compound added before EC20 DAMGO stimulus; stronger effect = higher value

Short transient receptor potential channel 4 (Mus musculus), sequence (Q9QUQ5 whole entry, looked up): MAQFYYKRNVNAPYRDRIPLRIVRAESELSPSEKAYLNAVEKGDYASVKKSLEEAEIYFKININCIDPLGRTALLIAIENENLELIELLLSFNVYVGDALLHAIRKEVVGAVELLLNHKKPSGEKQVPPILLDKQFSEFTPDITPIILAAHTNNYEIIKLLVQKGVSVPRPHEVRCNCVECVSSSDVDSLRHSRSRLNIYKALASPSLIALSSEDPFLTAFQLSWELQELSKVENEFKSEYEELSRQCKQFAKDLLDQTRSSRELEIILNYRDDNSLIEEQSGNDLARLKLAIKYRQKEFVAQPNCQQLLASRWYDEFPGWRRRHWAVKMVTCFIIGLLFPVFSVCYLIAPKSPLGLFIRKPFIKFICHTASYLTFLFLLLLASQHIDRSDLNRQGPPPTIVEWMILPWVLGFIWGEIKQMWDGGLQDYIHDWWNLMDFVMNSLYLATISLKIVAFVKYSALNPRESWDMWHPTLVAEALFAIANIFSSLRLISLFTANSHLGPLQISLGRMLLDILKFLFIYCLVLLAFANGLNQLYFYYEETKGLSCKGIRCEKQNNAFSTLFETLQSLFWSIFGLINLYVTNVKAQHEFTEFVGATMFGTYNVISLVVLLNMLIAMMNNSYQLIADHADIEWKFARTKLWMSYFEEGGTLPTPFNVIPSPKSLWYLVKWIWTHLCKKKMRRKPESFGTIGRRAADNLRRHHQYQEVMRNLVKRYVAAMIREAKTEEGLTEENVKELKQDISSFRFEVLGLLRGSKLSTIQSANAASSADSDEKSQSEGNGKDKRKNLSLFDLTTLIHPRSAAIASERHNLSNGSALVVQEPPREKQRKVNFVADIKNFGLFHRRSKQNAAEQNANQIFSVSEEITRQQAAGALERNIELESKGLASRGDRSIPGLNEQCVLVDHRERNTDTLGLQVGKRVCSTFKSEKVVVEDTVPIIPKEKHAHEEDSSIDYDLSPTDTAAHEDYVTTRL
Short transient receptor potential channel 6 (Mus musculus), sequence (Q61143 whole entry, looked up): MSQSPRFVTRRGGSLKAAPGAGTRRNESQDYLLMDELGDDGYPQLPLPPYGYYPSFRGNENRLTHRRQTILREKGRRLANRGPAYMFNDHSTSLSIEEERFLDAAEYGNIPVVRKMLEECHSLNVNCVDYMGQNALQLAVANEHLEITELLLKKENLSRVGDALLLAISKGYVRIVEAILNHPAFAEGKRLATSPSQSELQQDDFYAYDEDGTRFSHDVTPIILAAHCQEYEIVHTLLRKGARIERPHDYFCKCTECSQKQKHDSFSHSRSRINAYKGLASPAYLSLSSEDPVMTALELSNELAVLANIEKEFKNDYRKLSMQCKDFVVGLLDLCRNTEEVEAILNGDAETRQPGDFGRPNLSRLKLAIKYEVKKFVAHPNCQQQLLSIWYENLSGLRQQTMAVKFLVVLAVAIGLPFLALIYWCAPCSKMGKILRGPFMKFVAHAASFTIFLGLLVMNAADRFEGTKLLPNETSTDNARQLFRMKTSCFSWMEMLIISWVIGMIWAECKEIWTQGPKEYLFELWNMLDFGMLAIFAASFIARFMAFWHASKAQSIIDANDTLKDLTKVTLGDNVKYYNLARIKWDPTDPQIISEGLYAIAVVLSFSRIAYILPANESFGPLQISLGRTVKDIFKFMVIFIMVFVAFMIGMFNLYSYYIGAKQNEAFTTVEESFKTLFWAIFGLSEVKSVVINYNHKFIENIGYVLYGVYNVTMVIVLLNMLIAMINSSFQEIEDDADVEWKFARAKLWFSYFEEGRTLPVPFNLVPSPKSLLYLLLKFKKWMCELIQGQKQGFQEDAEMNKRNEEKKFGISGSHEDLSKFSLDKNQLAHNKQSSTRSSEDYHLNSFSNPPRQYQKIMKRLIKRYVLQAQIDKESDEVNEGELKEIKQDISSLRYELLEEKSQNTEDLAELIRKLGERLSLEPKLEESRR

Cc1ccc(OCC(=O)NNC(=S)NC(=O)C(C)(C)C)c(Br)c1
activation [1]: 120% (active)
outcome [2]: inactive
outcome [3]: inactive
outcome [4]: inactive
outcome [5]: inactive
outcome [6]: inactive
outcome [7]: inactive
outcome [8]: inactive
outcome [9]: inactive
activation [10]: 24% (active)
outcome [11]: inactive
activation [12]: 90.9% (active)
outcome [13]: inactive
outcome [14]: inactive
activation [15]: 19.6% (active)
outcome [16]: inactive

O=c1c2c(-c3ccccc3)csc2ncn1/N=C/c1cccc([N+](=O)[O-])c1O
outcome [1]: inactive
outcome [2]: inactive
outcome [3]: inactive
outcome [4]: inactive
inhibition [5]: 90% (active)
inhibition [6]: 39% (active)
outcome [7]: inactive
outcome [9]: inactive
outcome [10]: inactive
outcome [11]: inactive
activation [12]: 36.1% (active)
inhibition [13]: 27.2% (active)
outcome [14]: inactive
outcome [15]: inactive
outcome [16]: inactive

COc1ccc(Cl)cc1NC(=O)CNCC(c1ccccc1)N(C)C (stereo not given)
outcome [1]: inactive
outcome [2]: inactive
outcome [3]: inactive
outcome [4]: inactive
inhibition [5]: 100% (active)
inhibition [6]: 60% (active)
outcome [7]: inactive
outcome [9]: inactive
activation [10]: 52.5% (active)
outcome [11]: inactive
outcome [12]: inactive
outcome [13]: inactive
outcome [14]: inactive
outcome [15]: inactive
outcome [16]: inactive

COC(=O)C1=NN(C(=O)c2ccc(C)cc2)C(O)(c2ccc(Cl)cc2)C1 (stereo not given)
activation [1]: 160% (active)
outcome [2]: inactive
outcome [3]: inactive
outcome [4]: inactive
outcome [5]: inactive
outcome [6]: inactive
outcome [7]: inactive
outcome [8]: inactive
outcome [9]: inactive
activation [10]: 315% (active)
outcome [11]: inactive
activation [12]: 96.9% (active)
outcome [13]: inactive
outcome [14]: inactive
activation [15]: 67.6% (active)
outcome [16]: inactive

Cc1onc(-c2ccccc2)c1C(=O)NNC(=S)NC(=O)c1ccc(Cl)cc1Cl
activation [1]: 274% (active)
activation [2]: 81% (active)
outcome [3]: inactive
outcome [4]: inactive
outcome [5]: inactive
outcome [6]: inactive
outcome [7]: inactive
outcome [8]: inactive
outcome [9]: inactive
activation [10]: 28% (active)
outcome [11]: inactive
activation [12]: 142% (active)
outcome [13]: inactive
outcome [14]: inactive
activation [15]: 96.9% (active)
outcome [16]: inactive

O=C(NCc1ccccc1)C1=C[C@H](c2ccc3c(c2)OCO3)C[C@H](OCc2ccc(CO)cc2)O1
activation [1]: 142% (active)
outcome [2]: inactive
outcome [3]: inactive
outcome [4]: inactive
outcome [5]: inactive
outcome [6]: inactive
outcome [7]: inactive
outcome [9]: inactive
outcome [10]: inactive
outcome [11]: inactive
activation [12]: 115% (active)
inhibition [13]: 18.1% (active)
outcome [14]: inactive
outcome [15]: inactive
outcome [16]: inactive

CC(C)(C)c1cc(CCC(=O)NNC(=S)NC(=O)c2ccccc2)cc(C(C)(C)C)c1O
activation [1]: 150% (active)
outcome [2]: inactive
outcome [3]: inactive
outcome [4]: inactive
outcome [5]: inactive
outcome [6]: inactive
outcome [7]: inactive
outcome [8]: inactive
outcome [9]: inactive
outcome [10]: inactive
outcome [11]: inactive
activation [12]: 92% (active)
outcome [13]: inactive
outcome [14]: inactive
activation [15]: 41.2% (active)
outcome [16]: inactive

COc1ccc(C(=O)NC(=S)NNC(=O)c2cccc(C)c2)cc1
activation [1]: 142% (active)
outcome [2]: inactive
outcome [3]: inactive
outcome [4]: inactive
outcome [5]: inactive
outcome [6]: inactive
outcome [7]: inactive
outcome [8]: inactive
outcome [9]: inactive
activation [10]: 27% (active)
outcome [11]: inactive
activation [12]: 133% (active)
outcome [13]: inactive
outcome [14]: inactive
activation [15]: 40.2% (active)
outcome [16]: inactive

Clc1ccc(COn2c(-c3ccc(Cl)cc3Cl)nc3ncccc32)cc1
activation [1]: 74% (active)
outcome [2]: inactive
outcome [3]: inactive
outcome [4]: inactive
outcome [5]: inactive
outcome [6]: inactive
outcome [7]: inactive
outcome [9]: inactive
activation [10]: 54% (active)
outcome [11]: inactive
outcome [12]: inactive
outcome [13]: inactive
outcome [14]: inactive
outcome [15]: inactive
outcome [16]: inactive

Cc1ccccc1Nc1nc(NCc2ccco2)c2ccccc2n1
outcome [1]: inactive
outcome [2]: inactive
outcome [3]: inactive
outcome [4]: inactive
outcome [5]: inactive
inhibition [6]: 41% (active)
outcome [7]: inactive
inhibition [9]: 43.5% (active)
outcome [10]: inactive
outcome [11]: inactive
outcome [12]: inactive
inhibition [13]: 36.9% (active)
outcome [14]: inactive
outcome [15]: inactive
outcome [16]: inactive

CCOC(=O)C1(CC2CC2)CCN(Cc2cn[nH]c2-c2ccccc2)CC1
outcome [1]: inactive
outcome [2]: inactive
outcome [3]: inactive
outcome [4]: inactive
inhibition [5]: 97% (active)
inhibition [6]: 47% (active)
outcome [7]: inactive
outcome [9]: inactive
activation [10]: 91% (active)
outcome [11]: inactive
outcome [12]: inactive
inhibition [13]: 35.9% (active)
outcome [14]: inactive
outcome [15]: inactive
outcome [16]: inactive

CCOC(=O)C1(CC2CC2)CCN(Cc2ccc3cccc(F)c3n2)CC1
activation [1]: 129% (active)
outcome [2]: inactive
outcome [3]: inactive
outcome [4]: inactive
inhibition [5]: 89% (active)
outcome [6]: inactive
outcome [7]: inactive
outcome [9]: inactive
activation [10]: 50.5% (active)
outcome [11]: inactive
activation [12]: 19.5% (active)
inhibition [13]: 30.9% (active)
outcome [14]: inactive
outcome [15]: inactive
outcome [16]: inactive

CN(C)CCCN(C(=O)c1ccc(S(=O)(=O)N(C)C)cc1)c1nc2ccc(F)cc2s1
activation [1]: 59% (active)
outcome [2]: inactive
outcome [3]: inactive
outcome [4]: inactive
outcome [5]: inactive
inhibition [6]: 37% (active)
outcome [7]: inactive
outcome [9]: inactive
outcome [10]: inactive
outcome [11]: inactive
outcome [12]: inactive
outcome [13]: inactive
outcome [14]: inactive
outcome [15]: inactive
outcome [16]: inactive

CN(C)/C=C1\C(=O)N(c2ccc([N+](=O)[O-])cc2)N=C1c1ccccc1
activation [1]: 76% (active)
outcome [2]: inactive
outcome [3]: inactive
outcome [4]: inactive
inhibition [5]: 85% (active)
outcome [6]: inactive
outcome [7]: inactive
outcome [9]: inactive
outcome [10]: inactive
outcome [11]: inactive
activation [12]: 68.6% (active)
inhibition [13]: -1.74% (active)
outcome [14]: inactive
outcome [15]: inactive
outcome [16]: inactive

Cc1onc(-c2ccccc2)c1C(=O)NNC(=S)NC(=O)/C=C/c1ccccc1
outcome [1]: inactive
outcome [2]: inactive
outcome [3]: inactive
outcome [4]: inactive
inhibition [5]: 77% (active)
outcome [6]: inactive
outcome [7]: inactive
outcome [9]: inactive
activation [10]: 32.5% (active)
outcome [11]: inactive
activation [12]: 39.7% (active)
inhibition [13]: 19.2% (active)
outcome [14]: inactive
activation [15]: 14.8% (active)
outcome [16]: inactive
